Assay outcomes: PubChem BioAssay, The Scripps Research Institute Molecular Screening Center
ABHD5-PLIN5 inh = ABHD5-PLIN5 interaction inhibitors, primary screen, cell lysate, split luciferase complementation, luminescence; Perilipin-5 (Homo sapiens) + 1-acylglycerol-3-phosphate O-acyltransferase ABHD5 (Homo …; AID 602281, 2012; actives 0.78% (n = 360,000); inhibition, % at 4 µM; Split G. princeps luciferase complementation, 4 h;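 active means inhibition above the mean inhibition across every tested compound plus 3 SD, cut at about 22% in these data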;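 further: 0% = DMSO only wells and the 100% control is not disclosed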
PRMT1 FP inh = PRMT1 methyltransferase inhibitors, primary screen, biochemical, fluorescence polarization | recombinant PRMT1, activity-based probe fluorescence polarization | inhibition, % at 2.79 µM | actives 1.3% (n = 370,000) | AID 652257, 2013;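 active means inhibition above about 21% made by adding two undisclosed values, limit read from the data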
Target sequence (Q99873 whole entry, looked up): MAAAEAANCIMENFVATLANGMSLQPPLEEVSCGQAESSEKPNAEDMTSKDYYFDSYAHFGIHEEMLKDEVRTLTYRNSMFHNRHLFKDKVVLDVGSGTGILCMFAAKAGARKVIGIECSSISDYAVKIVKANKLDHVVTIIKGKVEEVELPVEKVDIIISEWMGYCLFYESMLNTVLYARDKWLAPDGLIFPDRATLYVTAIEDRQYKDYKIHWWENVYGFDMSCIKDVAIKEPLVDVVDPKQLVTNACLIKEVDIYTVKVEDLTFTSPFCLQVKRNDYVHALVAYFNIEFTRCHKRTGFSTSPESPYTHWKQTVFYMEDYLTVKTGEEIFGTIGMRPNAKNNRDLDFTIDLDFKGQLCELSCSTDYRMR
rCAG RNA binder = binders of r(CAG) RNA repeats, primary screen, biochemical, fluorescence. r(CAG) RNA repeat, TO-PRO-1 dye displacement fluorescence. inhibition, % at 3 µM. actives 1.3% (n = 370,000). AID 651821, 2012;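 active means inhibition above the plate cutoff, the mean of all test compounds on that plate plus 3 SD, cut at about 35% in these data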;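 further: 0% = DMSO alone and 100% = 100 µM mitoxantrone as full dye displacement; higher means more dye released from RNA so lower well fluorescence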
TLR4-MyD88 BLA = inhibitors of TLR4-MyD88 association in cells, primary screen, cell-based, HeLa CL3-4, BLA complementation, FRET ratio. HeLa CL3-4 TLR4/MyD88 BLA complementation. actives 0.18% (n = 200,000). AID 861, 2007. inhibition, % at 8.4 µM. Toll-like receptor 4 (Homo sapiens) + Myeloid differentiation primary response protein …; in the data active means inhibition above about 25%;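 further: 0% = vehicle and 100% = reference inhibitor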
TLR9-MyD88 block = inhibitors of TLR9-MyD88 association in cells, primary screen, cell-based, CHO, BLA complementation, fluorescence; Toll-like receptor 9 (Homo sapiens) + Myeloid differentiation primary response protein …; AID 504734, 2011; CCF4 FRET ratio; actives 0.21% (n = 340,000); inhibition, % at 4.98 µM;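 active means inhibition above the mean over all tested compounds plus 3 SD, cut at about 21% in these data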;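 further: 0% = DMSO only wells and 100% = clavulanate BLA inhibitor control wells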
NOD2 RIPK2 PPI = NOD2-RIPK2 binding disruptors in cells, primary screen, fluorescence, CHO cells, BLA complementation | inhibition, % at 4.98 µM | AID 624267, 2012 | CCF4 ratio | actives 0.38% (n = 360,000); in the data active means inhibition above about 21%;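 further: 0% = vehicle only and 100% = reference blocker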
TLR9-MyD88 conf = TLR9-MyD88 association inhibitors, retest, confirmation, cell-based, CHO, BLA complementation, fluorescence, triplicate. CCF4 FRET ratio. actives 51% (n = 680). inhibition, % at 4.98 µM. shares compounds with TLR9-MyD88 block;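 active means mean inhibition across three repeats above about 21% taken from the earlier screen, limit read from the data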;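 further: blue over green emission ratio reports constitutive TLR9 MyD88 association via BLA complementation; 0% = DMSO vehicle wells and 100% = clavulanate BLA inhibitor wells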
BLA nonselective = beta-lactamase reporter inhibitors in CHO cells, artefact control for TLR9-MyD88 binding inhibitor project, cell-based, fluorescence; shares compounds with TLR9-MyD88 block; inhibition, % at 4.98 µM; AID 540251, 2011; actives 7% (n = 680); CHO-BLA cells, CCF4 FRET ratio, BLA reporter;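 active means mean inhibition above a 50% cutoff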;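 further: counterscreen of TLR9-MyD88 hits on CMV-driven BLA in CHO-K1 cells; 0% = DMSO alone and 100% = clavulanate blocking BLA; higher means less blue over green ratio so more BLA blockade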
TLR9 CHO tox = CHO cell viability loss – luminescence, single concentration, cytotoxicity control for TLR9-MyD88 binding inhibitor project. AID 588336, 2011. inhibition, % at 4.98 µM. TLR9-MyD88 CHO cells cytotoxicity. actives 39% (n = 680). shares compounds with TLR9-MyD88 block; in the data active means inhibition above about 11%
* marks the source's active call; other numbers are inactive results; x = no result given. A selection: hits, their analogues and other compounds. The true share with any hit is near 3.3%.

SMILES	ABHD5-PLIN5 inh	PRMT1 FP inh	rCAG RNA binder	TLR4-MyD88 BLA	TLR9-MyD88 block	NOD2 RIPK2 PPI	TLR9-MyD88 conf	BLA nonselective	TLR9 CHO tox
O=C1CCCCCC1C1(O)C(=O)Nc2ccccc21 (configuration not stated)	-1.5	-2.5	-1.3	13.1	31.8*	-3.4	1.3	-0.1	0.7
O=C(NCCCl)NNc1c(Cl)cc(Cl)cc1Cl	0.3	5.1	1.2	-13.4	22.4*	-0.9	1.6	0.5	2.6
CCOc1ccc(-n2c(SC/C=C/c3ccccc3)nnc2-c2cccs2)cc1	x	-4.1	5.9	x	x	x	x	x	x
CN(C)c1ccc(/C=C(\Cl)c2nc3ccccc3s2)cc1	-9.9	x	x	18.3	25.3*	16.9	16.0	22.6	9.7
O=S(=O)(Nc1cccc2ncccc12)c1cccs1	-0.7	x	x	5.0	29.0*	51.7*	26.2*	11.6	102.7*
O=C(COc1ccc2ccccc2c1)Nc1ccc(Br)cc1C(=O)O	-5.7	-1.7	33.4	x	2.7	-1.4	x	x	x
CC1=Nc2ccc(C)cc2/C1=C/c1c(N)n2nc(CC(=O)N3CCOCC3)sc2nc1=O	-4.9	-4.2	21.0	x	3.9	12.8	x	x	x
CC1=NN(c2ccccc2)C(=O)C1C(=S)SC1CC(=O)NC1=O (configuration not stated)	-27.2	13.5	2.6	x	-7.2	-17.1	x	x	x
CCOC(=O)COc1ccc2ccccc2c1/C=C/[N+](=O)[O-]	8.0	4.8	8.4	0.5	23.5*	-1.0	34.4*	-2.5	89.8*
CN(CCCOC(=O)c1cc2ccccc2o1)C1CN(Cc2cn(Cc3ccccc3Cl)nn2)S(=O)(=O)C1 (configuration not stated)	x	-4.3	1.5	x	x	x	x	x	x
Cc1ccc(C)c(CNc2ccc(S(=O)(=O)N3CCCCC3)cc2)c1	-8.8	2.0	1.0	x	1.6	-11.5	x	x	x
CCOC(=O)C1CCCN(C(=O)c2cc(Nc3ccc(OC)cc3OC)nc3ccccc23)C1 (configuration not stated)	9.1	-1.5	0.7	1.7	2.5	-1.2	x	x	x
COc1ccc(CN2CCC(CNC(=O)NC3CCCCC3)CC2)cc1	0.6	-3.1	-6.8	6.0	22.1*	2.2	-1.2	2.1	0.0
COc1cc(/C=C2\SC(=S)N(NS(=O)(=O)c3ccc(C)cc3)C2=O)cc(OC)c1OC	-2.4	-3.0	5.7	x	-5.2	-2.5	x	x	x
Cc1cc(=O)oc(C)c1C(=O)NNC(=O)C1(C)CC1Br (configuration not stated)	8.1	-3.7	1.1	x	1.5	-6.6	x	x	x
C#Cc1ccc([C@@H]2C=C(C(=O)NCc3ccccc3)O[C@H](OCCCCO)C2)cc1	10.2	3.4	12.1	x	-6.8	1.2	x	x	x
CC1=NN(Cc2c(C)nn(Cc3ccccc3)c2C)C(C)(C)C1	1.4	-0.6	-8.5	-3.2	10.6	-3.3	x	x	x
O=C(Nc1c2c(nn1-c1ccccc1)CS(=O)(=O)C2)c1ccccc1Br	-0.8	1.4	-0.2	x	22.9*	8.6	8.4	9.8	-1.1
COc1ccc(C(=O)c2sc3nc(-c4ccc(OC)cc4)ccc3c2N)cc1	-10.8	0.0	16.5	-1.7	20.8*	4.0	44.9*	44.9	-0.5
Cc1ccc(Cn2c(O)c(N=O)c3ccccc32)cc1	-4.9	0.2	6.8	9.3	24.4*	12.9	0.8	3.3	5.1
